Out of some 360,000 compounds screened, about 3,000 (0.83%) were called active. For the sample, actives were picked, then their nearest neighbours and some compounds at random. Values without a mark were called inactive. No stated cut-off is given here; in the data, active means inhibition above about 50%; inactive means the rest.

DNA (cytosine-5)-methyltransferase 1 (Homo sapiens), sequence (P26358 504-1616 limits assumed): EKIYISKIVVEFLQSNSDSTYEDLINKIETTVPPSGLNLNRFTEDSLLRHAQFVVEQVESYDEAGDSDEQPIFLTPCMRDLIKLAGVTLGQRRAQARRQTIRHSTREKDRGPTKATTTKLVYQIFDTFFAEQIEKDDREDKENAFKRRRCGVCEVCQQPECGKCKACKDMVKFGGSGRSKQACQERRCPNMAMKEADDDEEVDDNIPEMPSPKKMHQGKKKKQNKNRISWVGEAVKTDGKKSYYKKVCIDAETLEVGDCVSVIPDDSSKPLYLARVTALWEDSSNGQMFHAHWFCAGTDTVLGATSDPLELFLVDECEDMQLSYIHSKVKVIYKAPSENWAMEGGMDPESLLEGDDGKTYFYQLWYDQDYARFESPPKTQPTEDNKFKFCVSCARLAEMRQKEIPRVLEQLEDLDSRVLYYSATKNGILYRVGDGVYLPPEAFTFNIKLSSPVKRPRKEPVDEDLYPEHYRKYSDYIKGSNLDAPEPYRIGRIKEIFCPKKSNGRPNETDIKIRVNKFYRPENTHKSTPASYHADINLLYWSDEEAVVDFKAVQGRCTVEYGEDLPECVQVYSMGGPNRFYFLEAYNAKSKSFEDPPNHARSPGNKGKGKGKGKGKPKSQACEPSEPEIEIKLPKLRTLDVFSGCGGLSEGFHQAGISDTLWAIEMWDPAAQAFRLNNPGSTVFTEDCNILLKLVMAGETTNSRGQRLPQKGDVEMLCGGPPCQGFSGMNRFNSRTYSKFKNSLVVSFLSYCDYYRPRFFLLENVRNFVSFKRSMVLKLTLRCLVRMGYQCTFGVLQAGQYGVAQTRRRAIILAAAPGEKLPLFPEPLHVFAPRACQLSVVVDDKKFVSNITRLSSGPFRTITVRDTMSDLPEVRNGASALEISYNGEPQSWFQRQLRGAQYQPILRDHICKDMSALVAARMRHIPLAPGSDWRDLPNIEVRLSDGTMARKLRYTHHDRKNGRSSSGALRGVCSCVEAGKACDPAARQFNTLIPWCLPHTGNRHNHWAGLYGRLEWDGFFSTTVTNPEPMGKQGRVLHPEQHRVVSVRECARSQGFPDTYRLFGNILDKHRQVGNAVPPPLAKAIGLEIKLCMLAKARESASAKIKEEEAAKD

This assay has as its target DNA (cytosine-5)-methyltransferase 1 (Homo sapiens) (UniProt P26358). The assay is described as follows: human DNMT1 methyltransferase inhibitors, primary screen, biochemical, molecular beacon, fluorescence, HinP1I cleavage, uHTS (AID 588458). The settings on record: at 10 µM, hits give high values.
For `O=C(CCC1CCCC1)N=C1SC2CS(=O)(=O)CC2N1Cc1ccccc1` (stereo unspecified), the inhibition (reported as % activation of signal) is 14.4%. On to `COC(=O)c1ccccc1NC(=O)C1(S(=O)(=O)c2ccc(Cl)cc2)CC1`, for which the inhibition (reported as % activation of signal) is -0.08%. Under `COc1ccc(CCNC(=O)C(=O)NCC2OCCN2S(=O)(=O)c2ccc(OC)c(C)c2)cc1` (stereo unspecified) stands -5.69%; under `CN(C(=O)COC(=O)c1cc(-c2ccco2)nc2ccccc12)C1CCS(=O)(=O)C1` (stereo unspecified), 92.3% (active); under `CC(=O)Nc1ccc(NC(=O)C2CCCN2S(=O)(=O)c2cccc(C(F)(F)F)c2)cc1` (stereo unspecified), -0.75%. Consider `Cc1ccc(-c2nn(-c3ccccc3)cc2/C=C2\SC(=S)N(CCCCCC(=O)O)C2=O)o1`, for which the inhibition (reported as % activation of signal) was 87.9% (active). Under `CCCN1Cc2cccc(C(=O)NCc3ccccc3)c2C1=O` stands 0.1%. Under `Cc1nnc(SCC2=C(C(=O)O)N3C(=O)C(NC(=O)Cn4nc(C)c(Cl)c4C)C3SC2)s1` (stereo unspecified) stands 2.36%; under `COc1ccccc1N(CC(=O)Nc1ccc(C(F)(F)F)cc1)S(C)(=O)=O`, 7.89%. Under `C=CCn1c(=NC(=O)c2cccs2)sc2cc(NC(C)=O)ccc21` stands 27%.

For the compound `O=C(COC(=O)CCc1c[nH]c2ccccc12)Nc1cccc(Cl)c1`, the inhibition (reported as % activation of signal) is -4.28%. Under `Cc1ccc2[nH]c(=O)c(-c3nc4c(C)cccn4c3NCc3ccco3)cc2c1` stands 50.4% (active); under `CCC(C)(C)NC(=O)CN(C(=O)CCC(=O)Nc1cc(C)ccn1)c1ccc2c(c1)OCCO2`, -0.26%. Take `Cc1[nH]c2ccccc2c1C(=O)COC(=O)c1c(-c2ccccc2)noc1C`: the inhibition (reported as % activation of signal) is -10.3%. `O=C(NC(Cc1ccccc1)C(=O)O)/C(=C\c1ccccc1)NC(=O)c1ccco1` (stereo unspecified): the inhibition (reported as % activation of signal) was -3.34%.

On to `CCS(=O)(=O)C1=NSC2=NC(=O)/C(=C\c3ccc(OS(=O)(=O)c4ccccc4)cc3)C(=N)N21`, for which the inhibition (reported as % activation of signal) is -8.29%.

Regarding `COc1ccc2c(c1)c(=O)c(C(=O)c1ccc(Cl)cc1)cn2CC(=O)Nc1ccc(F)cc1`, the inhibition (reported as % activation of signal) was 59.8% (active). Under `CCOC(=O)C1=C(O)/C(=C/c2ccc(OCC(=O)Nc3ccc(C)cc3)cc2)N=C1C` stands 26.9%. Under `COc1ccc(-c2ccc3c(c2)[C@@H]2C[C@H](N(C)S(=O)(=O)c4ccccc4)[C@H]([C@H](C)O)C(=O)N2CC3)cc1` stands -4.42%. Then `CCOc1ccccc1-n1c(SCC(=O)N2CCCC2)nnc1-c1ccoc1C`, with 7.56%; and `Cn1c(=O)c2[nH]c(NCC3CCCO3)nc2n(-c2ccccc2)c1=O` (stereo unspecified), with 3.06%; and `Cc1oc(CC(C)C)c(CN2CCCC2)c1C(=O)O`, with -0.29%. `C[C@H]1CN([C@@H](C)CO)C(=O)CCCn2cc(nn2)CO[C@@H]1CN(C)S(=O)(=O)c1ccccc1C#N`: the inhibition (reported as % activation of signal) is 8.79%. Then `CCOC(=O)C1=CCC(c2ccc(F)cc2)N(S(=O)(=O)c2ccc(C)cc2)C1` (stereo unspecified), with 6.68%. Under `N#Cc1c(N2CCCCC2)nc(N)c2c(N)nc(SCC(=O)O)cc12` stands 52.1% (active); under `COc1ccc(NC(=O)CCCC2CCCCC2)c(OC)c1`, 1.18%. Then `Cc1c(C(=O)NCc2ccc(C#N)cc2)sc(=O)n1Cc1ccc(C(=O)N(C)C)cc1`, with 4.99%.

`CCOC(=O)c1c(NC(=O)Cn2nc(C(F)(F)F)cc2C)sc2c1CCC2`: the inhibition (reported as % activation of signal) is -22.3%. Then `CCC(=O)Nc1cccc(C2=NOC3(C2)C[C@@H](C(N)=O)N(C(=O)c2cc([N+](=O)[O-])cc([N+](=O)[O-])c2C)C3)c1` (stereo partly specified), with 4.19%; and `CCOC(=O)c1sc(N(Cc2ccccc2)C(=O)CN2C(=O)CN(C)C2=O)nc1C`, with -3.6%. `Clc1ccccc1CSc1nnc(-c2ccco2)c(-c2ccco2)n1`: the inhibition (reported as % activation of signal) is 92.8% (active). Under `CN(C(=O)CC1C(=O)NCCN1Cc1ccc(F)cc1Cl)C1CCCCC1` (stereo unspecified) stands -5.76%; under `COc1cc(C2C3=C(CCCC3=O)OC3=C2C(=O)CCC3)ccc1OCC(=O)Nc1ccccc1`, -1.83%; under `Cc1ccc(C)n1-c1ccncc1`, -0.41%.

With `COc1ccc(CC(=O)NCc2nnc(SCC(=O)Nc3ncc(C)s3)n2C)cc1`, the inhibition (reported as % activation of signal) was -1.25%.

Turning to `CCC(=O)Nc1ccc(C(=O)NNC(=O)c2ccc(Cl)cc2)cc1`, the inhibition (reported as % activation of signal) was -1.31%. Under `Cc1ccn2c(c1)nc(=O)c1cc(S(=O)(=O)N3CCC(C)CC3)ccc12` stands 2.87%. Regarding `CCOc1cc(C(=O)Nc2c(C)ccc3nsnc23)cc(OCC)c1OCC`, the inhibition (reported as % activation of signal) was 1.78%.

Take `CC1(C)CC(=O)C(C2c3ccccc3S(=O)(=O)c3ccccc32)C(=O)C1`: the inhibition (reported as % activation of signal) is 1.21%. Under `COC(=O)c1ccc(COc2ccc(/C=C/C(=O)c3ccc(OC)c(CSCC(=O)O)c3)cc2OC)cc1` stands 11.9%. Under `CCNC(=O)C1CCCN(C(=O)c2ccc(OC)cc2OC)CC1` (stereo unspecified) stands -0.58%; under `CCOC(=O)c1c(NC(=S)NC(=O)/C=C/c2cccs2)sc(C)c1C`, 58.9% (active). With `c1coc(-c2nc3nc4ccccc4n3nc2-c2ccco2)c1`, the inhibition (reported as % activation of signal) is 86.2% (active). Turning to `CSc1ncccc1C(=O)Nc1ccc(C)cn1`, the inhibition (reported as % activation of signal) is -0.42%.

Consider `Cc1cccc(C)c1NC(=O)C1(C)c2cccc[n+]2CC(=O)N1Cc1cccs1` (stereo unspecified), for which the inhibition (reported as % activation of signal) is -3.99%. Under `CC(=O)N/C(=N/c1nc(C)cc(C)n1)Nc1ccc(F)cc1F` stands 0.05%.

(Values after PubChem BioAssay AID588458 (Sanford-Burnham Center for Chemical Genomics, 2011).)
